For 56 compounds, inhibition results are on record in PubChem BioAssay AID602318 (Sanford-Burnham Center for Chemical Genomics, 2012).

The structures appear in SMILES notation. Out of some 1,900 compounds screened, about 550 (29%) were called active. Rule as the data show it: active = inhibition above about 40%; inactive = the rest. These entries were drawn from the full list.

The inhibition is the drop in the measured response relative to a control, in per cent.

In the assay the target is 26S proteasome non-ATPase regulatory subunit 14 (Homo sapiens) (UniProt O00487). Nature of the assay: Rpn11 (PSMD14) deubiquitinase inhibitors, confirmation, biochemical, fluorescence polarization, single concentration (AID 602318). Conditions: purified human 26S proteasome, Ub4-pepOG fluorescence polarization; at 20 µM; stronger effect = higher value; proteasome pretreated with epoxomicin.
Sequence of 26S proteasome non-ATPase regulatory subunit 14 (Homo sapiens) (O00487 whole entry, looked up): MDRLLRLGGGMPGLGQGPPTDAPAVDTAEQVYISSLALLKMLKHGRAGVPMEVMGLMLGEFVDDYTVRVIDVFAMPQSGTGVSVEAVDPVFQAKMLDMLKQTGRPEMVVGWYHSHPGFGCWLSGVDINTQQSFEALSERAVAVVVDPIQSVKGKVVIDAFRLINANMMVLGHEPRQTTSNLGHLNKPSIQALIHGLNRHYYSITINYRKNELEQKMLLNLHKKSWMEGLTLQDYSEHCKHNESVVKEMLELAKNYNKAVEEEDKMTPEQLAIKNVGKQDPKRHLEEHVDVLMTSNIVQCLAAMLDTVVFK
On to `CC(=O)/C(=N\Nc1ccc(Cl)cc1Cl)Sc1cccc2cccnc12`, for which the inhibition was 62.9% (active).

For `C=CCn1c(=S)[nH]c2scc(-c3ccco3)c2c1=O`, the inhibition is 0.26% (inactive).

For `CS(=O)(=O)c1ccc2c(c1)SC1=NC(=O)/C(=C/c3ccco3)C(=N)N12`, the inhibition is 46.2% (active).

As for `CCC(C)Cn1c(O)cc2nn(-c3nc4ccccc4s3)c(=O)c-2c1C` (stereo unspecified), the inhibition was 15.4% (inactive).

`Oc1ccc(/C=N/Nc2nc(-c3ccccc3F)nc3ccccc23)c(O)c1`: the inhibition was 18.3% (inactive).

For `CCOc1ccc(NC(=O)c2ccc(NC(=O)COC(=O)c3ccc(NC(=O)CC#N)cc3)cc2)cc1`, the inhibition was 103% (active).

As to `CN(C)c1ccc(-n2cccc2/C=C2/SC(=Nc3ccc(F)cc3)NC2=O)cc1`, the inhibition is -10.9% (inactive).

As for `Cc1oc2c(C)c3oc(=O)c(CC(=O)N[C@@H](CC(C)C)C(=O)N[C@@H](Cc4ccccc4)C(=O)O)c(C)c3cc2c1C`, the inhibition is 26.8% (inactive).

For `COc1ccc(-n2c(SCC(=O)Nc3sc4c(c3C#N)CCCC4)nnc2-c2ccc(O)cc2)cc1`, the inhibition is 13.9% (inactive).

For `COc1ccc(NC(=O)Cn2c(-c3ccc(OC)cc3)cn(-c3ccc(C)cc3)c2=O)cc1`, the inhibition was 42.8% (active).

With `C=CCn1c(SCC(=O)NCc2ccccc2)nnc1-c1cc(Br)ccc1O`, the inhibition is -6.6% (inactive).

Consider `COC(=O)c1ccc(OCC(=O)NC(C)(C)C)cc1`, for which the inhibition is -8.84% (inactive).

For the compound `O=C(CSc1nc2ccccc2c(=O)[nH]1)Nc1nc(-c2ccc(Br)cc2)cs1`, the inhibition is 129% (active).

`CSC1=N/C(=C\C=C\c2cccs2)C(=O)S1`: the inhibition is 29.7% (inactive).

For the compound `N#Cc1c(-c2cccs2)nc(SCC(=O)c2ccc(Br)cc2)[nH]c1=O`, the inhibition was 46% (active).

`Cc1ccc(N=Cc2c(O)cc(C)oc2=O)c(C)c1`: the inhibition is 22.8% (inactive).

Turning to `CC(C)Cn1c(CCC(=O)O)ccc1-c1cccs1`, the inhibition was -26.6% (inactive).

On to `N#Cc1ccc(C(=O)Nc2cccc3cccnc23)c(F)c1`, for which the inhibition was -21.1% (inactive).

Consider `CCCCCCSc1ccc([C@@H]2[C@H]3C(=O)N(CC)C(=O)[C@H]3[C@]3(C(=O)OC)CCCCN23)cc1`, for which the inhibition is 33.6% (inactive).

Regarding `Cc1cc(/C=N/Nc2ccc([N+](=O)[O-])cn2)c(C)n1-c1cccc(C(=O)O)c1`, the inhibition was 19.1% (inactive).

`Cc1cccc(OCc2nnc(SCc3nc4cc(C(F)(F)F)ccc4c(=O)[nH]3)o2)c1`: the inhibition is 57.8% (active).

Regarding `Cc1sc2nc(COC(=O)C(NC(=O)c3ccc(Cl)cc3Cl)C(C)C)[nH]c(=O)c2c1C` (stereo unspecified), the inhibition was 34.7% (inactive).

On to `Cc1ccc(NC(=O)c2c(NC(=O)CCC(=O)O)sc3c2CCCCC3)cc1`, for which the inhibition is -3.94% (inactive).

Consider `C=CC1=C(C(=O)O)N2C(=O)[C@@H](NC(=O)/C(=N/OCC(=O)O)c3csc(N)n3)[C@H]2SC1`, for which the inhibition is 66.5% (active).

For the compound `Cc1nc2ccc(C(=O)N3CCSCC3)cc2s1`, the inhibition is -7.54% (inactive).

Consider `CCOc1cc(/C=C2\SC(N3CCCCC3)=NC2=O)ccc1O`, for which the inhibition was 18.3% (inactive).

Turning to `CCOc1ccc(-n2c(O)c(/C=N/Nc3nnc(C)c(=O)[nH]3)c3ccccc3c2=O)cc1`, the inhibition was 38.6% (inactive).

Turning to `CCN1CCN(c2cc3nc(C)n(Cc4ccccc4)c(=O)c3cc2NC(=O)c2ccccc2F)CC1`, the inhibition is 17.4% (inactive).

Turning to `COc1cccc(NC(=O)C(C)Oc2ccccc2)c1` (stereo unspecified), the inhibition is -12.2% (inactive).

Turning to `CC(=O)c1sc(N/N=C/c2ccc(C(C)C)cc2)nc1C`, the inhibition was -9.02% (inactive).

`CN(C)CCOC1c2ccccc2-c2ccccc21`: the inhibition was -6.33% (inactive).

Consider `O=C(CCS(=O)(=O)c1cccc2nonc12)NCCc1ccccc1Cl`, for which the inhibition is -2.85% (inactive).

Consider `COc1ccc2[nH]c(=O)c(-c3noc(-c4ccc(F)cc4)n3)cc2c1`, for which the inhibition was 3.41% (inactive).

Take `Cc1ccc(Nc2nc(Cl)c(C=O)s2)cc1`: the inhibition is 55% (active).

Consider `CCc1ccc(-c2cc(C(=O)NCc3ccco3)c3ccccc3n2)s1`, for which the inhibition was 40.9% (active).

Regarding `CCN1CCCC1CNC(=O)c1cc2c(=O)n(C)c3ccccc3c2n1C` (stereo unspecified), the inhibition was 2.2% (inactive).

`Oc1c(CN2CCCC2)cc(COCc2ccccc2)c2cccnc12`: the inhibition is 14.7% (inactive).

Consider `C/C(=N/Nc1nc(-c2ccccc2)c(CC(=O)O)s1)c1ccccc1`, for which the inhibition is 34% (inactive).

With `COc1ccc(Cl)cc1NC(=O)CCS(=O)(=O)c1ccc(Br)cc1`, the inhibition is 124% (active).

In the case of `NC(N)=N/N=C/c1ccc(OCc2ccc(Cl)cc2Cl)cc1`, the inhibition was 37% (inactive).

Regarding `O=C(OCc1cc2ccccc2[nH]c1=O)c1cccnc1`, the inhibition is -8.83% (inactive).

For `CCCOc1ccc(Cn2c(O)cc(=O)[nH]c2=O)cc1`, the inhibition was 20.3% (inactive).

In the case of `CC(C)Oc1ccc(/C=C(\NC(=O)/C=C/c2ccco2)C(=O)NCCc2nc3ccccc3[nH]2)cc1`, the inhibition is 44.1% (active).

For the compound `CCOc1cc(/C=C2\SC(N3CCCC(C)C3)=NC2=O)ccc1O` (stereo unspecified), the inhibition is 11.7% (inactive).

With `CCC/C=C(\CCC)C(NC(=O)Cc1ccccc1)c1ccc(C(=O)OC)cc1` (stereo unspecified), the inhibition was -5.68% (inactive).

For the compound `CN=c1scc(-c2cc(OC)ccc2OC)n1/N=C/c1c(C)[nH]c2ccccc12`, the inhibition is 44.5% (active).

`CC1CCN(c2ccc3c(c2)S(=O)(=O)c2cc(C(=O)O)ccc2C3=O)CC1`: the inhibition was 30.4% (inactive).

On to `Cc1ccc(-c2nnc(-c3ccc(NC(=O)c4cccs4)cc3)o2)cc1`, for which the inhibition was -12.4% (inactive).

As for `C=CC[n+]1c(-c2ccc(C)cc2)csc1NNC(=O)Nc1ccccc1`, the inhibition was 9.49% (inactive).

With `COc1ccc(CC(=O)Nc2ccc(-c3nnc(-c4ccc(C)cc4)o3)cc2)cc1`, the inhibition was -7.43% (inactive).

Consider `O=C(Nc1ccc(-c2nnc(-c3ccccc3)o2)cc1)c1ccc(Br)o1`, for which the inhibition is 11.5% (inactive).

Turning to `O=C(O)c1ccc(NN=CC2=C(N3CCOCC3)/C(=C/c3ccccc3)CC2)cc1`, the inhibition was 48.1% (active).

Turning to `Cc1cc(OCC(=O)Nc2nccs2)c2c(C)c(C)c(=O)oc2c1`, the inhibition was 38.8% (inactive).

As to `Cc1nc2ccccc2n1C(=O)N1CCOCC1`, the inhibition was -9.96% (inactive).

As for `Cc1nc2ccccc2nc(=O)c1NNc1ccc([N+](=O)[O-])cc1`, the inhibition is 24% (inactive).

In the case of `CCCCCCCCCCOC(=O)Cn1c(COc2cccc(OC)c2)[n+](C)c2ccccc21`, the inhibition was 7.65% (inactive).
